Screening results (PubChem)
An excerpt weighted towards active compounds, which were near 21% of everything screened.
Shiga toxin inh: blocks Shiga toxin action in Vero cells; Vero cells, Shiga toxin protein synthesis inhibition reporter; inhibition, % at 38.7 µM; actives 9.2% (n = 290,000); in the data active means inhibition mostly above about 28%, no sharp cut-off; inactive means mostly below about 43%; further: 0% is about no effect
Giardia FBPA inh: blocks Giardia fructose-bisphosphate aldolase activity. A8B2U2. purified Giardia FBPA. Potency, µM (series often up to 59.6 µM), without a hit: at the highest dose activity, negative = inhibition, actives largely listed as inhibitors. actives 0.71% (n = 290,000). AID 2451; further: potency means the concentration at half of the fitted maximal effect; on the % scale 0 is the no-effect control and ±100 the full control effect; nearly all actives have a fitted effect of over 55% in size
Target sequence (A8B2U2 whole entry, looked up): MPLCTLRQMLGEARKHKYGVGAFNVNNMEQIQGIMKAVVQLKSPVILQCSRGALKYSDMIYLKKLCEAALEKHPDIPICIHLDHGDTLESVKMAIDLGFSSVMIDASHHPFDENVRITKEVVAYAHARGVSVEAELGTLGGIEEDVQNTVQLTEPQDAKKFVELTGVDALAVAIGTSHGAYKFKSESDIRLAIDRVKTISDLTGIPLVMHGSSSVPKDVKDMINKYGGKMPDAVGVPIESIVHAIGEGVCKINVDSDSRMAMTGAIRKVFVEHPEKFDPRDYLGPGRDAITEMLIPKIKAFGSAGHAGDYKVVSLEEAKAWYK
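40 nM FBPA preincubated 10 min at RT with compound (up to 57.5 uM final), then substrate plus GAPDH/TPI/NAD/arsenate coupling and diaphorase/resazurin added. Fluorescence read after 20 min at RT, 525/598 nm.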
NS1 inh: inhibitors of influenza NS1 protein function; AID 2326; Potency, µM (top dose mostly 46.1 µM), for the others: at the highest dose activity, positive = more growth; actives 0.4% (n = 270,000); calls by dose curve; further: potency means the concentration at half of the fitted maximal effect; actives are rising curves; nearly all actives have a fitted effect of over 50% in size
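In this qHTS, NS1 from influenza A is expressed in budding yeast, where it slows growth. Cells are switched from glucose to 2% galactose medium (pH 6.0, -URA), treated with compound, and growth recovery is read at OD600.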
Pf growth 96h: P. falciparum growth inhibition at 96 hours | P. falciparum luciferase reporter growth, 96 h | Potency, µM (titrated, usually from 28.7 µM), without a hit: top-dose activity change, negative = inhibition, actives largely listed as inhibitors | actives 6.9% (n = 320,000) | AID 504834; further: potency means the concentration at half of the fitted maximal effect; on the % scale 0 is the no-effect control and ±100 the full control effect
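Plates of compound plus infected erythrocytes (2% hematocrit, 0.05% parasitemia final) incubate 96 hours, 37 C, 5% CO2. Detection reagent added; reduced luminescence from the parasites' luciferase reporter flags inhibition.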
Pf growth 48h: P. falciparum growth inhibition at 48 hours (one generation); P. falciparum luciferase growth in erythrocytes, 48 h; Potency, µM (series often up to 28.7 µM), inactives show at the top dose activity change, negative = inhibition, most hits filed as inhibitors; actives 5.9% (n = 310,000); further: potency means the concentration at half of the fitted maximal effect; on the % scale 0 is the no-effect control and ±100 the full control effect
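First compound was added to culture medium, then infected red cells at 0.1% parasitemia and 2% hematocrit (final). After incubation at 37 C under 5% CO2, luciferase detection reagent was dispensed and light output recorded.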
Cycloheximide cs: counter-screen for Shiga toxin inhibitors: cycloheximide protein synthesis inhibition. cell reporter, cycloheximide protein synthesis inhibition counterscreen. max response, %. actives 12% (n = 300,000); in the data active means max response mostly above about 13%, no sharp cut-off; inactive means mostly below about 14%; further: read at 38.3 µM for the half of the compounds with a filed dose; 0% is about no effect
Numbers without * were called inactive; i = inactive; ? = inconclusive; / = no result shown; [ ] = dose if it differs, or a comment. Unless noted, the call rests on the fitted dose curve; in most records, active means well fitted curve in the direction sought with a large enough effect; inconclusive means small, poorly fitted or top-dose-only effect, or another doubt; inactive means no such curve, though single readings can be large; an effect the other way counts as inactive or inconclusive.

SMILES | Shiga toxin inh | Giardia FBPA inh | NS1 inh | Pf growth 96h | Pf growth 48h | Cycloheximide cs
C=CCNc1oc(-c2cccc3ccccc23)nc1C#N | 44.8* | 4.7% | -5.2% | ? | 46.4% | 45.6*
Cc1ccc(C(=O)Nc2nc(C(C)(C)C)cs2)s1 | 157.8* | -11.7% | -83.0% | / | 20.1% | 56.5*
O=C(NC(=S)Nc1cc(Cl)ccc1O)c1cccc(Br)c1 | 89.6* | -1.6% | -70.1% | 3.29µM* | ? | 41.7*
CCS(=O)(=O)N1Cc2ccccc2CC1C(=O)Nc1nc2ccc(C)cc2s1 (configuration not stated) | 68.4* | -5.3% | 16.2% | 9.1% | 9.7% | 38.6*
CCCC(=O)NCCc1c2n(c3ccc(OC)cc13)Cc1ccccc1-2 | / | -4.6% | 2.1% | / | / | /
O=C(O)c1ccc(N[C@@H]2OC[C@@H](O)[C@@H](O)[C@@H]2O)cc1 | / | 1.1% | / | 3.0% | -3.5% | /
CC1CC(C)CN(CC(=O)Nc2ccc3c(c2)OCCO3)C1 (configuration not stated) | 74.2* | -30.0% | -7.6% | 30.9% | -1.9% | 47.7*
Cc1cccc(NC(=O)C2CCCN2C(=O)NC2CCCCC2)c1 (configuration not stated) | -9.7 | 3.8% | 0.5% | -19.8% | 30.2% | 10.8
Cc1ccc2c(c1)N(CC(=O)NCC(C)c1ccccc1)C(=O)c1cccnc1O2 (configuration not stated) | 8.8 | 8.8% | ? | ? | ? | -1.9
CO/N=C/c1ccc(N2CCOCC2)c([N+](=O)[O-])c1 | 4.2 | -4.0% | / | 49.5% | 14.0% | 18.7
CC=C1COC(C(=O)NCCOCCO)(C(F)(F)F)C=C1C=C(C)C (configuration not stated) | 38.9 | 6.4% | / | / | / | -1.3
COc1ccccc1N(C)S(=O)(=O)c1ccc(C(=O)NCC(C)C)cc1 | 38.4 | 1.8% | -14.7% | / | -14.0% | 3.7
Cn1c(CNC(=O)Nc2cccc(Cl)c2)nnc1SCc1ccccc1 | -21.1 | -2.4% | -65.9% | 13.1µM* | ? | -2.3
CCCCc1nc2cc(C(=O)N3CCCCC3C(=O)OC)ccc2o1 (configuration not stated) | 56.7* | -4.1% | -7.3% | ? | 52.5% | 38.6*
CC(C)(C)c1ccc(S(=O)(=O)NCc2ccccn2)cc1 | 48.2 | 8.5% | -12.4% | -0.1% | 10.0% | 18.0*
COc1cc(C(=O)Nc2cccc(C)n2)ccc1OCC(=O)N1CCOCC1 | / | / | / | -17.4% | 18.1% | /
O=C(COc1cccc2cccnc12)Nc1cccc(S(=O)(=O)N2CCCC2)c1 | / | / | / | ? | 10.4µM* | /
CCOc1ccc(NC(=O)C2Cc3ccccc3CN2S(=O)(=O)CC)cc1 (configuration not stated) | 45.5 | -2.6% | / | ? | ? | 27.8
COC(=O)[C@@]1(Cc2ccc(OC)cc2)[C@H]2c3cc(C(=O)N(C)C)n(Cc4nc5ccccc5[nH]4)c3C[C@H]2CN1C(=O)c1ccccc1 | / | -8.3% | / | / | / | /
Cn1cccc1/C=N/NC(=O)c1ccccn1 | 84.1* | ? | -2.8% | 200.0% | -85.5% | 31.2*
CCOC(=O)COc1cnc2ccccc2n1 | 12.9 | 1.1% | 5.0% | -0.4% | ? | 2.1
CC(=O)Nc1ccc(NC(=O)c2nc(S(=O)(=O)Cc3cccc(C)c3)ncc2Cl)cc1 | 99.1* | / | 17.6% | ? | 27.1% | 45.7*
COc1ccc(N2CCN(C(=O)COCc3cc(-c4ccc5c(c4)OCO5)on3)CC2)cc1 | 3.2 | -12.1% | -1.3% | ? | -15.5% | 5.0
COc1ccc(-c2nc(CNS(=O)(=O)c3ccc(OC)c(OC)c3)cs2)cc1 | 14.3 | -0.2% | 2.8% | -15.2% | -10.0% | -2.9
CCOC(=O)c1cc2occc2n1CC(=O)N1CCCc2ccccc21 | 12.9 | -5.0% | 3.9% | i | 9.28µM* | 11.8
SMILES | Shiga toxin inh | Giardia FBPA inh | NS1 inh | Pf growth 96h | Pf growth 48h | Cycloheximide cs
Nc1ccccc1SC/C=C/CSc1ccccc1N | 68.4* | 5.2% | -30.7% | 48.3% | / | 36.8*
Cc1onc(-c2ccccc2Cl)c1C(=O)N1CCN=C1SCc1cccnc1 | -2.0 | 0.4% | -4.2% | 2.08µM* | 4.7% | 10.4
Cc1ccc(-c2nnc(SCC(=O)NC3CC3)o2)cc1 | 60.8* | / | -2.6% | 1.6% | 13.7% | 23.8*
Cc1onc(-c2ccccc2Cl)c1C(=O)NCCn1c(C)cc2ccccc21 | -6.2 | -9.7% | ? | 10.4µM* | 13.1µM* | 0.8
O=C(Nc1c(F)cc(F)cc1Br)c1cc(-c2ccc(O)cc2)on1 | 22.9 | 3.1% | -255.7% | -24.7% | / | 30.7*
Cc1ccc(OCCOc2ccc(Br)cc2)c([N+](=O)[O-])n1 | 154.3* | -6.3% | -22.9% | 188.5% | 172.3% | 71.8*
O=C(CCc1ccccc1)N=C1SC2CS(=O)(=O)CC2N1c1cccc(F)c1 (configuration not stated) | -4.0 | 2.7% | 0.6% | 5.9% | 15.0% | 6.1
COc1ccccc1C(=O)Nc1ccc2c(c1)nc(CCNC(C)=O)n2C | 26.1 | -0.4% | 6.7% | ? | 152.1% | 16.8*
CSc1nc(-c2ccc(Cl)cc2)nn1C(=O)c1ccco1 | 64.9* | -0.6% | -9.9% | 111.1% | / | 61.8*
CCCCSc1nc(C)c(C(C)=O)cc1C#N | 78.8* | 8.0% | -206.2% | 10.3% | 19.8% | 31.7*
Cc1cc(S(=O)(=O)NCCCN2CCOCC2)ccc1Br | / | / | / | -27.3% | -15.4% | /
CCC1=C(OC(=O)N(CC)CC)N2C(=O)OC(=NCCc3c[nH]c4ccccc34)[C@]2(C)[C@H]2C1=CC[C@H]1C(=O)N(C)C(=O)[C@H]12 | -3.7 | -8.7% | -4.1% | ? | 10.4µM* | -1.3
CCC1=C(OC(=O)N(CC)CC)N2C(=O)OC(=NCC(=O)OC)[C@]2(C)[C@H]2C1=CC[C@H]1C(=O)N(CC)C(=O)[C@H]12 | -8.7 | 5.3% | 0.1% | 35.7% | 31.3% | -6.3
CNC(=O)NC(=O)CSc1ccc(S(=O)(=O)N(C)C2CCCCC2)cn1 | / | / | / | 7.9% | ? | /
CN1C(C(=O)NCc2ccco2)=CC(c2ccc(F)cc2)=NS1(=O)=O | 8.1 | -8.6% | 11.8% | 6.3% | 6.3% | -2.2
CCOc1ccccc1/C=N/NC(=O)c1ccc(Cn2cc([N+](=O)[O-])cn2)o1 | -6.1 | -21.4% | 11.3% | 16.3% | 14.5% | -1.6
COc1ccc2c(c1)O[C@H](c1ccc3c(c1)OCO3)[C@@H](OC(=O)NCc1ccco1)C2=O | / | -2.2% | / | / | / | /
Cc1cccc(NC(=S)NNC(=O)c2cccc([N+](=O)[O-])c2)c1 | 50.4* | 16.8% | -3.8% | ? | 64.2% | 19.3*
Cc1ccc([N+](=O)[O-])c(NC2OC(CO)C(O)C2O)c1 (configuration not stated) | 34.0 | 0.5% | / | 5.22µM* | -18.1% | -4.1
